Screens from PubChem.
Pf growth 96h: Primary qHTS for delayed death inhibitors of the malarial parasite plastid, 96 hour incubation; P. falciparum luciferase reporter growth, 96 h; Potency, µM (doses to about 28.7 µM), without a hit: at the highest dose activity change, negative = inhibition, hits mostly inhibitors; actives 6.9% (n = 320,000); AID 504834, 2011; also: potency is read from the fitted curve at half-maximal effect
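Delayed-death screen, second-generation endpoint: infected erythrocytes, 2% hematocrit, 0.05% parasitemia final; 96 hours at 37 C, 5% CO2; luciferase detection reagent; luminescence decrease equals reduced growth.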
HCMV inh: qHTS Assay for inhibitors of the human cytomegalovirus (HCMV); HFF cells, HCMV-luciferase reporter, 72 h; stronger effect = lower value; activity change, negative = inhibition, % at 57.5 µM; actives 4.5% (n = 410,000); AID 1259415, 2018; in the data active = activity change below about -60%; inconclusive = no clear call, values can overlap the other calls; inactive = above about -39%
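Compounds were evaluated in HFFs infected with an HCMV luciferase reporter virus (MOI 1 PFU/cell). Luciferase in lysates collected 72 h post infection served as the replication measure.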
Sm TGR block: qHTS Assay for the Inhibitors of Schistosoma Mansoni Peroxiredoxins; Schistosoma mansoni thioredoxin glutathione reductase (TGR), Q962Y6; purified TGR, DTNB reduction, TNB absorbance 405 nm; Potency, µM (series often up to 114 µM), inactives show at the highest dose activity change, negative = inhibition, most hits filed as inhibitors; actives 3% (n = 360,000); AID 485364, 2010; also: potency is read from the fitted curve at half-maximal effect; nearly all actives have a fitted effect of over 60% in size
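First, TGR (20 nM dispensed) and NADPH were mixed with compound. Second, a 15 min room-temperature incubation followed. Third, further NADPH and then DTNB were added to start the reaction. Finally, TNB absorbance was monitored kinetically.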
Pf growth 48h: Primary qHTS for delayed death inhibitors of the malarial parasite plastid, 48 hour incubation; P. falciparum luciferase growth in erythrocytes, 48 h; Potency, µM (series often up to 28.7 µM), for the others: at the top dose activity change, negative = inhibition, most hits filed as inhibitors; actives 5.9% (n = 310,000); also: potency is read from the fitted curve at half-maximal effect
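Growth was read as firefly luciferase luminescence after a 48 h, 37 C, 5% CO2 exposure of compounds to reporter-bearing P. falciparum cultures (0.1% parasitemia, 2% hematocrit final) in Albumax-supplemented RPMI 1640.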
FBPA Giardia inh: qHTS Assay for Inhibitors of Fructose-1,6-bisphosphate Aldolase from Giardia Lamblia; A8B2U2; purified Giardia FBPA; Potency, µM (titrated, usually from 59.6 µM), inactives show at the top dose activity, negative = inhibition, usual class: inhibitors; actives 0.71% (n = 290,000); AID 2451, 2010; also: potency is read from the fitted curve at half-maximal effect; nearly all actives have a fitted effect of over 55% in size
Target sequence (A8B2U2 whole entry, looked up): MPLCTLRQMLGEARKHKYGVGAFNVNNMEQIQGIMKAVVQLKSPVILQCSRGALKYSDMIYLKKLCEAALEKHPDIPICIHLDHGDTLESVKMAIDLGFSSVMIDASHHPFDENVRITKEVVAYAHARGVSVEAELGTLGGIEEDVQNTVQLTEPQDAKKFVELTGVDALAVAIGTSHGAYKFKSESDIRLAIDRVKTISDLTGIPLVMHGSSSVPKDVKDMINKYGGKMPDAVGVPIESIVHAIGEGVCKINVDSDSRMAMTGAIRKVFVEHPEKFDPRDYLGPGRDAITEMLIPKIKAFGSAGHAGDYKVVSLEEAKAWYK
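Giardia FBPA (40 nM reagent) was preincubated 10 min at RT with compound (up to 57.5 uM final), then substrate plus GAPDH/TPI/NAD/arsenate coupling system with diaphorase/resazurin was added; resorufin fluorescence (525/598 nm) was read after 20 min.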
An asterisk follows results filed as active; ? = inconclusive; / = not tested or not shown; + = active, no number; ! = not confirmed by another sample. Only some compounds are listed: those with a hit (about 14% of all), similar ones and a draw of the others. Unless noted, calls follow the shape of the dose curve; as a rule, active = well fitted curve in the direction sought with a large enough effect; inconclusive = small, poorly fitted or top-dose-only effect, or another doubt; inactive = no such curve, though single readings can be large; an effect the other way counts as inactive or inconclusive. % is scaled to controls: 0 for no effect and ±100 for the full control effect.

SMILES	Pf growth 96h	HCMV inh	Sm TGR block	Pf growth 48h	FBPA Giardia inh
CCn1nnnc1NC(=O)c1cc(Cl)c(OC)c(Cl)c1	?	-63*	/	10%	0%
CCS(=O)(=O)N1CCN(C(=O)c2ccc3nc(C)c(N(C)C(=O)CCc4ccccc4)n3c2)CC1	/	34	/	/	/
CC1CCN(C(=O)c2ccc([N+](=O)[O-])o2)CC1	-67%	-9	?	?	-2%
CCCCn1c(N)c(N(CCOC)C(=O)COC(=O)COc2cccc(C(C)=O)c2)c(=O)[nH]c1=O	?	-19	-4%	?	/
CCS(=O)(=O)N1CCc2cc(C(=O)Nc3cc(C(F)(F)F)ccc3Cl)ccc21	/	-32	-6%	/	/
CN(C)CCNc1nc2sc3c(c2c(=O)n1-c1ccc(F)cc1)CCCCC3	?	45	5%	10µM*	2%
Cc1c(C(=O)N2CCN(c3ccccn3)CC2)oc2ccccc12	/	34	-10%	8.3µM*	17%
Cc1cc(-c2ccc(C)c(S(=O)(=O)NCc3cccc(Br)c3)c2)on1	74%	-63*!	3%	?	-3%
Cc1ccc2c(C)nc(Nc3nc(CSc4nnnn4-c4ccccc4)cc(=O)[nH]3)nc2c1	/	-101*	5%	2.3µM*	-2%
Cc1cc(C)c2cc(CN(Cc3ccco3)C(=S)NCC3CCCO3)c(=O)[nH]c2c1 (stereo not given)	?	-3	25µM*	2.1µM*	-8%
Cc1cccc(NC(=O)c2sc3nc4n(c(=O)c3c2C)N=C(c2ccc(F)cc2)CS4)c1C	/	-3	0%	/	/
CC(C)n1cc(-c2nc(C(=O)NN)cs2)c(=O)n(Cc2ccccc2)c1=O	?	-68*	-1%	?	-4%
CC(C)(C)CC(=O)Nc1nnc(SCC(=O)N2CCCCC2)s1	-14%	15	16%	-15%	-4%
Cc1c(C)n(Cc2ccccc2)c2ccc(C(=O)NCc3ccccc3F)cc12	/	+	3%	/	/
COCCCNC(=O)C[C@H]1C[C@H](C(=O)N(C(C)C)C(C)C)[C@@]2(C)c3[nH]c4cc(-c5ccco5)ccc4c3CCN2C1=O	/	9	/	/	/
O=C(NC(Cc1ccc(O)cc1)C(=O)N=Nc1c(O)[nH]c2ccccc12)c1ccccc1 (stereo not given)	/	-83*	/	/	/
COc1ccc(C2=CC(=O)N(CCN)C2)cc1	/	3	/	/	/
Cc1ccc(-c2cc(C(=O)N/N=C/c3ccco3)[nH]n2)cc1	-8%	-6	60%	12µM*	-1%
COC(=O)c1ccc(NC(=O)c2cccc(C)c2)cc1	?	41	89µM*	106%	-1%
COc1ccc(-c2n[nH]nc2C2=CC(=O)CC(C)(C)C2)cc1	/	-21	/	/	/
CCOc1ccc(N(CC(=O)N2CCN(c3ccccc3F)CC2)S(=O)(=O)c2c(C)noc2C)cc1	-5%	-2	7%	?	/
O=C(Nc1ccccc1C(F)(F)F)N1CCC(CN2CCc3ccccc3C2)CC1	/	-24	-1%	/	/
CCC[C@@H](CN1CCC[C@H]1CN1C(N)=NC[C@H]1C(C)C)N1C[C@@H](Cc2ccccc2)N(CCCC2CCCC2)C1=N	/	-16	/	/	/
CCCCCc1c(C)[nH]c2nc3ccccc3n2c1=O	?	-35	54%	-29%	3%
Oc1ccc(Nc2nc(NCC3CCCO3)c3ccccc3n2)cc1 (stereo not given)	17%	13	-1%	1.7µM*	-8%
SMILES	Pf growth 96h	HCMV inh	Sm TGR block	Pf growth 48h	FBPA Giardia inh
CCOC(=O)Cc1csc(NC(=O)/C=C/c2ccco2)n1	-8%	0	11µM*	59%	-2%
COC(=O)c1cn(C(=O)c2cc(Cl)ccc2Cl)c2ccccc12	13µM*	-2	-9%	21%	5%
COc1ccc(N(C)S(=O)(=O)c2cccc(C(=O)Nc3nc4ccccc4[nH]3)c2)cc1	?	?	-9%	?	-2%
Cc1ccc(C(=O)N(CCCN(C)C)c2nc3ccc(Cl)cc3s2)cc1C	?	0	-7%	12µM*	-11%
CC(C)c1ccc(C2NC(=S)NC3=C2C(=O)CC(C)(C)C3)cc1 (stereo not given)	0%	-71*	-5%	23%	6%
COC(=O)c1nc2n(n1)C(c1cccc(Cl)c1)C(C(=O)Nc1ccccc1OC)=C(C)N2 (stereo not given)	/	3	4%	/	/
O=C1CC(Cc2ccccc2)C(=O)N1c1ncccn1 (stereo not given)	?	35	50µM*	166%	2%
CCOc1ccc(Nc2nc(N(C)c3ccccc3)nc(N)c2[N+](=O)[O-])cc1	9%	38	0%	20%	2%
Cc1cccc(N=C2NC(=O)/C(=C/C=C/c3ccco3)S2)c1C	?	3	10µM*	-11%	-29%
O=C(Nc1ccccc1)/C(=C/c1ccc(O)cc1)NC(=O)c1ccco1	18%	20	-24%	-6%	1%
CCn1cc(-c2cc(C(=O)O)c3ccccc3n2)cn1	-66%	4	7%	153%	-20%
Cc1nc(-n2[nH]c3c(c2=O)CCCC3)[nH]c(=O)c1Cc1ccccc1	?	-103*	-31%	?	-1%
COC(=O)CCCN1C(=O)NC(c2ccc(-c3ccccc3)cc2)C(C(=O)OCc2ccccc2)=C1C (stereo not given)	/	4	/	/	/
C=CCn1c2ccccc2c2nnc(SCCN3CCCCC3)nc21	10µM*	-8	-22%	?	8%
O=C(NC1CCN(Cc2ccccc2)CC1)c1ccc2c(c1)[nH]c(=O)n2Cc1ccc(F)cc1	74%	-86*	4%	-4%	10%
C[C@H](NC(=O)c1nc[nH]c1C(=O)NCc1ccc(CNC(=O)OC(C)(C)C)cc1)c1ccccc1	?	-14	1%	10µM*	/
COc1ccc(CCN2CNc3c(c(=O)n(C)c(=O)n3C)C2)cc1	12%	-15	89µM*	38%	-1%
COc1cc2c(c(OC)c1OC)-c1ccc(O)c(=O)cc1C(NC(C)=O)CC2 (stereo not given)	4%	/	-3%	10%	-6%
O=S1(=O)CC(c2ccccc2)=NN=C(c2ccccc2)C1	/	19	/	/	/
O=C(c1cccs1)N1CCC2(O)CCCCC2C1c1ccc(F)cc1 (stereo not given)	41%	4	-22%	8%	1%
O=C(CSc1nnc(-c2cccnc2)n1-c1ccc(SC(F)F)cc1)N1CCCc2ccccc21	10µM*	45	5%	?	5%
C(=N\Nc1nc(Nc2ccccc2)nc(Nc2ccccc2)n1)/c1cccnc1	-2%	?	6%	3.3µM*	0%
Cc1nc(SCc2cccc(F)c2)c2oc3ccccc3c2n1	?	-32	23%	10µM*	0%
Cn1c(=O)c2ncn(CC(=O)N/N=C/c3ccco3)c2n(C)c1=O	5.9µM*	8	5%	12%	-5%
CC1(C(=O)Nc2ccc3[nH]ncc3c2)CCN1C(=O)CCc1ccccc1 (stereo not given)	/	1	/	/	/
COC(=O)c1ccc(Cl)c(NC(=O)NC23CC4CC(CC(C4)C2)C3)c1	0.66µM*	-29	1%	/	-11%
